# SARS PLpro yeast – qHTS of Yeast-based Assay for SARS-CoV PLP | AID 485353, 2010 | S. cerevisiae expressing SARS-CoV PLpro, growth rescue | Potency, µM (series often up to 32.9 µM), for inactives: at the highest dose activity, positive = growth rescue, most hits filed as activators | 0.19% of 330,000 active; further: 0% is about no effect; nearly all actives have a fitted effect of over 55% in size
# NS1 inh – qHTS Assay for Inhibitors of Influenza NS1 Protein Function | Potency, µM (doses to about 46.1 µM), for inactives: at the highest dose activity, positive = more growth | 0.4% of 270,000 active; further: actives are rising curves; nearly all actives have a fitted effect of over 50% in size
#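 Growth recovery, yeast-based: influenza A NS1 expressed in S. cerevisiae causes slow growth, and suppressors are detected by OD600. The parent strain without NS1 is used as positive control.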
# Pf growth 48h – Primary qHTS for delayed death inhibitors of the malarial parasite plastid, 48 hour incubation | Potency, µM (highest dose often 28.7 µM), for inactives: top-dose activity change, negative = inhibition, usual class: inhibitors | 5.9% of 310,000 active | P. falciparum luciferase growth in erythrocytes, 48 h | AID 504832, 2011; active means well fitted inhibition curve with a large enough effect; inconclusive means small, poorly fitted or top-dose-only effect, or another doubt; inactive means no such curve, though single readings can be large or run the other way; further: on the % scale 0 is the no-effect control and ±100 the full control effect
#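 Parasite viability was followed by luminescence of a genomically integrated firefly luciferase. Cultures held 0.1% parasitemia at 2% hematocrit (final), incubated under 5% CO2 at 37 C.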
# RE007 growth inh – qHTS Assay for Inhibitors of the HIV-1 protein Vpr; S. pombe RE007 Vpr strain, BacTiter-Glo ATP luminescence, 24 h; Potency, µM (highest dose often 92.2 µM), inactives show at the highest dose activity change, negative = less growth, hits mostly inhibitors; 0.21% of 360,000 active; active means well fitted falling curve with a large enough effect; inconclusive means small, poorly fitted or top-dose-only effect; inactive means no such curve, though single readings can be large or run the other way; further: on the % scale 0 is the no-effect control and ±100 the full control effect; nearly all actives have a fitted effect of over 50% in size
#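 Fission yeast strain RE007, carrying one chromosomally integrated HIV-1 vpr copy, was seeded at OD 0.01 in PMG+AL medium with 23 nL pinned compound. After 24 h at 30 °C and 99% humidity, viability was read by BacTiter-Glo luminescence.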
# Pf growth 96h – Primary qHTS for delayed death inhibitors of the malarial parasite plastid, 96 hour incubation; P. falciparum luciferase reporter growth, 96 h; 6.9% of 320,000 active; Potency, µM (doses to about 28.7 µM), inactives show top-dose activity change, negative = inhibition, hits mostly inhibitors; active means well fitted inhibition curve with a large enough effect; inconclusive means small, poorly fitted or top-dose-only effect, or another doubt; inactive means no such curve, though single readings can be large or run the other way; further: on the % scale 0 is the no-effect control and ±100 the full control effect
#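 Two parasite generations (96 h, 37 C, 5% CO2) of compound exposure in infected erythrocytes (0.05% parasitemia, 2% hematocrit). Luciferase-reporter P. falciparum; decreased luminescence indicates inhibited growth, aimed at apicoplast-acting delayed death.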
# Starred values were filed as active, the others as inactive; ? = inconclusive; . = no result shown; [ ] = remark or other dose. In the library only some 9.5% were active in any assay of this set; here they are far more common. Unless noted, the call rests on the fitted dose curve. Potency means the concentration at half of the fitted maximal effect.
SMILES,SARS PLpro yeast,NS1 inh,Pf growth 48h,RE007 growth inh,Pf growth 96h
N#Cc1c(NCCN)nc(NCc2ccccc2)c2c1CCN(Cc1ccccc1)C2,-1%,20%,9.3µM*,-10%,70%
O=C(c1ccccc1)N(Cc1cccs1)C1CCS(=O)(=O)C1 (stereo unspecified),2%,1%,43%,15%,0.37µM*
COC(=O)c1c(NC(NC(=O)c2ccccc2)(C(F)(F)F)C(F)(F)F)sc2c1CCN(C)C2,-16%,-2%,8.3µM*,-8%,2.3µM*
CCOC(=O)NC1Cc2ccccc2C1Sc1ccccn1 (stereo unspecified),3%,-3%,.,-8%,-19%
COc1ccc(CN2CCN(C(=O)CCC(=O)Nc3nnc(C4CCCCC4)s3)CC2)cc1F,-5%,-12%,-27%,8%,12µM*
CC[N+]1(CC(O)COC2CC(C)CC(C)(C)C2)CCOCC1 (stereo unspecified),0%,-4%,?,4%,?
COc1cccc(-c2nnc(SCC(=O)N3CCOCC3)o2)c1,-1%,-4%,47%,-7%,12µM*
CNS(=O)(=O)c1cc(-c2nnc(N3CCOCC3)c3ccccc23)ccc1C,.,.,.,2%,.
O=C(c1cc(-c2ccc(Br)cc2)nc2ccccc12)N1CCC1,-2%,.,3.3µM*,-22%,4.1µM*
Cc1nnc(N/N=C/c2ccc(Br)cc2)n1N,-16%,-96%,81%,2%,15µM*
Clc1ccc2nc(C3CCN(Cc4nnnn4C4CCCCC4)CC3)[nH]c2c1,-1%,-2%[9.22 µM],12µM*,20%,-23%
O=C(OC(C(=O)NC1CCCCC1)c1ccccc1F)c1ccco1 (stereo unspecified),3%,-5%,15%,3%,-16%
COc1ccccc1NS(=O)(=O)c1cc(C(=O)NCCN2CCOCC2)ccc1Cl,-2%,2%,8%,2%,10µM*
Cn1nc(C(F)(F)F)c(C(=O)Nc2ccc(F)cc2F)c1Sc1ccc(C(F)(F)F)cc1,3%,18%,?,-7%,8.3µM*
COc1cccc2c1C(=O)c1c(O)c3c(c(O)c1C2=O)C[C@](O)(/C(C)=N\O)C[C@@H]3O[C@H]1C[C@H](N)[C@@H](O)[C@H](C)O1,.,3%,.,.,.
CC(NCCC1(Cc2ccccc2Cl)CCOC(C)(C)C1)c1cccs1 (stereo unspecified),-1%,-1%,?,-14%,12µM*
CC(=O)c1ccc(N2CCN(c3ccc(S(=O)(=O)NCCCN(C)C)cc3[N+](=O)[O-])CC2)cc1,0%,.,?,-9%,13µM*
c1ccc(Nc2scc(-c3ccccc3)[n+]2Cc2ccco2)cc1,-23%,.,129%,-19%,-69%
CC(C)Oc1ccc(CNC(=O)C2CCCN(S(=O)(=O)N3CCOCC3)C2)cc1 (stereo unspecified),4%,-12%,-2%,-2%,-17%
O=C1CCC(C(=O)N2CCC(O)CC2)CN1CCc1ccc(Cl)cc1 (stereo unspecified),-1%,6%,19%,-6%,2%
Cc1cccc(-c2nc(CS(=O)CC(=O)NC3CCCC(C)C3C)c(C)o2)c1 (stereo unspecified),-2%,-17%,41%,-4%,51%
CCOC(=O)[C@H]1[C@H]2COc3cc(OC)ccc3[C@@H]2N2C(=O)CN(CCc3c[nH]c4ccccc34)C(=O)[C@@]12C,?,.,7.4µM*,6%,?
CCC(C)COC(c1ccccc1)(c1ccccc1)C(Oc1nc(C)cc(C)n1)C(=O)O (stereo unspecified),-2%,?,-12%,5%,0%
C=CCOC(=O)C1=C(C)NC(SCC(=O)Nc2nccs2)=C(C#N)C1c1ccc(Cl)cc1 (stereo unspecified),-4%,6%,2.1µM*,28%,2.1µM*
Cc1ccc(C2=CC(=O)C[C@H](c3ccc(Cl)cc3)C2)cc1,-2%,.,-8%,-9%,0%
CCCCn1c(=O)c2c(nc3n2CCCN3Cc2ccccc2)n(C)c1=O,3%,-1%,5.2µM*,-7%,?
N#Cc1nc(COc2ccccc2)oc1NCCCn1ccnc1,1%,3%,?,-14%,?
Cc1cc(C)n(S(=O)(=O)c2ccc3oc(=O)ccc3c2)n1,-4%,6%,20%,-18%,-1%

# Compound activity from PubChem.
